PNC inhibitor – blocks assembly of the perinucleolar compartment; AID 2417; actives 3.1% (n = 140,000); PC3M PTB-GFP, PNC prevalence imaging, 16 h; hits give low values; activity change (PNC), negative = inhibition, % at 10 µM;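 active = readout at or below -70, meaning at least 70% loss of cells showing the perinucleolar compartment, a nuclear body marking cancer cells; inconclusive = readout between -30 and a set limit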;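 also: plate controls were DMSO wells for no effect and camptothecin positive control wells for full effect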
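PC3M cells stably expressing PTB-GFP, 750–1000 cells/well, treated 16 h at 37 °C with compound (23 nl of library stock), in duplicate. After paraformaldehyde fixation and Hoechst stain, imaged at 20x; PNC prevalence scored by image analysis.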
HPGD block – HPGD (human) dehydrogenase inhibition. purified HPGD, NADH fluorescence kinetic, PGE2 substrate. Potency, µM, without a hit: at the highest dose activity change, negative = inhibition, usual class: inhibitors. actives 4.3% (n = 150,000); also: potency is read from the fitted curve at half-maximal effect
Target sequence (P15428 whole entry, looked up): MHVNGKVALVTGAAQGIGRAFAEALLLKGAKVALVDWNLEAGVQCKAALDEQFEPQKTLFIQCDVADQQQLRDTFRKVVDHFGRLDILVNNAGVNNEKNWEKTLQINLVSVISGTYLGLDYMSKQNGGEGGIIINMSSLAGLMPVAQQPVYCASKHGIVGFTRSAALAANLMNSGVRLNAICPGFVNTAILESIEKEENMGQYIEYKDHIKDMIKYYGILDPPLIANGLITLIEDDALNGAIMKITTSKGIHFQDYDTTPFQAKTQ
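NADH formation kinetics: reaction with 30 uM PGE2 and 1 mM NAD+ (final), 20 nM enzyme, Tris-HCl pH 8 with Tween 20, after 15 min compound preincubation at room temperature. Fluorescence change, last versus first of five reads.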
ALDH1A1 block – blocks purified human ALDH1A1 activity. P00352. Purified ALDH1A1, NADH fluorescence, propionaldehyde substrate. AID 1030. actives 7.3% (n = 220,000). Potency, µM (titrated, usually from 75.3 µM), inactives show top-dose activity, negative = inhibition, most hits filed as inhibitors;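 also: potency is read from the fitted curve at half-maximal effect; plate controls were no enzyme wells and a reference inhibitor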
Active calls of the source: *; ? = inconclusive; . = no result shown; [ ] = remark or other dose. An excerpt weighted towards active compounds, which were near 11% of everything screened. Unless noted, calls follow the shape of the dose curve; as a rule, active = well fitted inhibition curve with a large enough effect (not every such curve was filed as active); inconclusive = small, poorly fitted or top-dose-only effect, or another doubt; inactive = no such curve, though single readings can be large or run the other way. Unless noted, % is scaled to controls: 0 for no effect and ±100 for the full control effect.

SMILES	PNC inhibitor	HPGD block	ALDH1A1 block
COc1ccccc1-c1cc(-c2cc(Cl)ccc2O)n[nH]1	-22	-19%	?
CCCCC1OC23CCCCC2C(C#N)(C(=N)O3)C1(C#N)C#N (stereo unspecified)	-9	?	?
NC(N)=NNC(=O)C(=O)O	.	-6%	10%[13.5 µM]
CCNC(=S)NS(=O)(=O)c1ccc(CC)cc1	-3	?	?
CC(=O)Nc1cccc(NC(=O)CSc2nnnn2Cc2ccccc2)c1	18	-8%	13µM*
CC(=O)c1cc(CN2CCN(CC=C(C)C)C(CCO)C2)cs1 (stereo unspecified)	.	.	6%
CCC1=NNc2cccc3c(OC)ccc1c23	30	14µM*	?
CCCCCCCCCCCCCCCCCCOC[C@H](COP(=O)([O-])OCC[N+](C)(C)C)OC	.	-14%	4%
CCOC(=O)c1cnc(-c2ccccc2)nc1N1CCOCC1	.	.	-4%
O=C(/C=C/Nc1ccc(F)cc1)c1ccco1	-5	0%	-3%
Nc1nc(=S)[nH]c2c1C1(CCCCC1)Cc1ccccc1-2	18	-10%	4%
CCOc1ccc(OCc2ccc(C(=O)O)o2)cc1	11	-10%	4%
Cc1cc(-c2n[nH]c(=S)n2/N=C/c2ccc(Br)s2)n[nH]1	-4	13µM*	-15%
O=S(=O)(c1ccccc1)c1nc(-c2ccco2)oc1NCc1ccco1	-5	1%	-6%
O=C(NC1CCS(=O)(=O)C1)C12CC3CC(CC(C3)C1)C2 (stereo unspecified)	50	-1%	5%
CNc1ccc(/C=C2\COc3ccccc3C2=O)cc1[N+](=O)[O-]	11	1.6µM*	14%
CC(=O)SC[C@@H](Cc1ccccc1)C(=O)NCC(=O)OCc1ccccc1	.	-2%	-13%[20.9 µM]
CN(C)Cc1ccccc1Sc1ccc(Br)cc1	?	-4%	12%
COc1cccc(CNC(=O)C(C(=O)NCc2cccc(OC)c2)c2ncc(C(F)(F)F)cc2Cl)c1	.	.	-1%
CCN(CC)C(=O)c1cccc(-c2ccc(OC)cc2)c1	33	14µM*	16%
O=C(CSC1=NCCS1)Nc1ccc(S(=O)(=O)N2CCCCCC2)cc1	-27	?	?
CCCn1c(=O)n(C)c(=O)c2c(SCC(=O)NC34CC5CC(CC(C5)C3)C4)nc(CC(C)C)nc21	-12	-6%	-4%
CC(C)=CCN1CCN(Cc2cnc(N3CCOCC3)s2)CC1CCO (stereo unspecified)	.	.	25µM*
NC(=O)c1ccc(NC(=O)COC(=O)c2cccc(Oc3ccccc3)c2)cc1	27	-10%	6%
NCCCCCc1nnc(SCC(N)=O)o1	.	.	10%
SMILES	PNC inhibitor	HPGD block	ALDH1A1 block
COc1ccccc1N1CCN(Cc2ccc(O)c3ncccc23)CC1	-6	-13%	-7%
CCn1nnnc1SCC(=O)Nc1ccc(OCc2ccccc2)cc1	-27	-9%	?
Cc1ccccc1-c1nnc(SCc2ccccc2)o1	?	22µM*	5%
Cc1noc(C)c1-c1ccc2ncnc(NC3CC3)c2c1	.	14µM*	-9%
COC(=O)c1ccc(NC(=O)C2C3C=CC(O3)C2C(=O)O)cc1 (stereo unspecified)	-28	-18%	4.5µM*
O=C(c1ccccc1F)N1CCN(c2ccc([N+](=O)[O-])c(NCc3cccnc3)c2)CC1	.	.	7.9µM*
COc1ccc(S(=O)(=O)c2c(C)c(NS(=O)(=O)c3ccccc3)cc(C)c2O)cc1	.	.	8.9µM*
CN1CCN(C(=O)c2ccc(C(C)(C)C)cc2)CC1	31	11µM*	-8%
O=c1cc(-c2ccccc2)oc2ccccc12	.	8.9µM*	-17%
C=CCNC(=S)Nc1cccc2[nH]ncc12	.	.	-9%
Oc1ccc(-c2nc3c4c(ncn3n2)-c2ccccc2CC42CCCC2)cc1	-3	-17%	-6%
CCOC(=O)C1CCCN(CCC(C)c2ccccc2)C1 (stereo unspecified)	24	6%	?
CCCCC(=O)NC1(C(F)(F)F)C(=O)Nc2c1c(=O)n(C)c(=O)n2C (stereo unspecified)	?	3%	9%
CCn1c(C)nc2cc(C(=O)n3cc(C(=O)c4cc(F)ccc4O)cn3)ccc21	23	?	1.4µM*
